# About 83,000 compounds went through this panel and 20% of them were active in at least one assay; those are over-represented in the sample as a whole.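 Values shown are percent growth following 48 h exposure of cells in 96-well plates to a single concentration of compound; below 10 was considered active.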 A number with no mark means an inactive call. The source made the active and inactive calls.
# Columns and labels:
# Assay in all cases: NCI-60 one-dose screen, 48 h (100 = growth as untreated, 0 = no growth, -100 = all killed)
# Settings in all cases: 10 µM unless noted
# [1] = system: SR leukemia
# [2] = system: RPMI-8226 leukemia
# [3] = system: OVCAR-8 ovarian
# [4] = system: OVCAR-5 ovarian
# [5] = system: OVCAR-4 ovarian
# [6] = system: SK-OV-3 ovarian
# [7] = system: IGROV1 ovarian
# [8] = system: OVCAR-3 ovarian
# [9] = system: HS 578T breast
# [10] = system: NCI/ADR-RES ovarian
# [11] = system: T-47D breast
# [12] = system: BT-549 breast
# [13] = system: MDA-MB-435 melanoma
# [14] = system: SW-620 colon
# [15] = system: MCF7 breast
# [16] = system: HCT-116 colon
# [17] = system: HCC-2998 colon
# [18] = system: KM12 colon
Compound,growth [1],growth [2],growth [3],growth [4],growth [5],growth [6],growth [7],growth [8],growth [9],growth [10],growth [11],growth [12],growth [13],growth [14],growth [15],growth [16],growth [17],growth [18]
CCOC(=O)c1c(NCC(=O)Nc2ccc(Br)cc2)sc2c1CCCC2,43.8%,27%,36.5%,27.2%,35.5%,66.9%,22%,10.3%,57.5%,25.2%,30.9%,23.9%,42.9%,8.98% (active),11.9%,7.99% (active),67.9%,–
CCCCCCNC(=O)Oc1ccc(/C(=C(\C)c2ccc(Cl)cc2)c2ccc(OCCN(C)C)cc2)cc1,2% (active),-11.6% (active),84.8%,78.1%,74.5%,94.4%,44.7%,66.4%,80.6%,62.9%,54.8%,77.4%,85.3%,21.3%,10.8%,18.7%,71.4%,83.1%
CN(C)c1ncc(/C=C2\SC(=S)N(Cc3ccccc3Cl)C2=O)s1,87.8%,86.3%,95.8%,87.9%,2.09% (active),107%,70.8%,26.8%,101%,90.8%,96.9%,102%,103%,82.6%,92.1%,40.5%,102%,97.5%
CCC(CC)N1C(=O)/C(=c2\sc3n(c2=O)C2C(NN=3)N(CC)C(=O)N2CC)c2ccccc21 (stereo not given),5.6% (active),8.29% (active),34.8%,29.8%,38.4%,42.6%,23%,7.62% (active),25.6%,11%,66.5%,78.6%,-8.32% (active),27.2%,15%,15.1%,21.7%,14.2%
CCOC(=O)c1c(NC(=O)c2ccc(C(C)(C)C)cc2)sc2cc(OCCN3CCCCC3)ccc12,16.5%,14.6%,93.4%,91.8%,102%,106%,74.9%,74.8%,96.5%,88.3%,96.9%,93%,91.8%,22.2%,34.8%,21.7%,87%,–
COCCC[C@H]1O[C@@](O)([C@H](C)[C@@H]2CC(OC)C(O)/C=C(C)/C=C(C)/C=C(\C)C(OC3O[C@@H](C)[C@H](O)C(O)[C@@H]3O)C(C)/C=C(C)/C=C(OC)/C=C(\C)C(=O)O2)C(OC)C(O)[C@]1(C)O[C@H]1C[C@@H](O)[C@H](O[C@H]2C[C@](C)(O)[C@H](O)C(C)O2)C(C)O1 (stereo not given in full),113%,27.5%,41.9%,78.9%,19.7%,61%,88.1%,74.9%,86.1%,67.3%,24.6%,28.7%,54.9%,76.4%,22.4%,48.2%,56.4%,66.5%
CCNC(=NCCCN(C)C)N/C(N)=N/c1nc2ccccc2s1,55.1%,96.9%,90.9%,95.6%,107%,89.9%,91.1%,104%,92%,96.8%,94.7%,97.1%,93.8%,103%,82.8%,76.4%,98.1%,93.9%
N/C(=N\OC(=O)CSc1nc2ccccc2s1)c1ccc(Cl)cc1,84.8%,99.4%,98%,100%,107%,101%,89%,111%,97%,101%,96.6%,107%,101%,98%,97.4%,105%,105%,101%
O=C1CC2(CCOCC2)Oc2ncccc21,15%,5.53% (active),90.9%,52.6%,102%,120%,8.85% (active),-54.4% (active),95.2%,104%,70.6%,105%,81.2%,-54.6% (active),12.7%,29%,25.1%,12.1%
COc1c([C@@H](CC(C)C)OC(C)=O)ccc2c1C(=O)OCc1cc(C)cc(O)c1O2,19.1%,27.6%,21.2%,69.4%,25.9%,24.3%,44%,43%,45.9%,12.6%,17.4%,31.3%,30%,20%,18.4%,12.3%,35%,30.7%
Oc1ccc(-c2nnc(SCc3ccc(O)c4ncccc34)n2-c2ccccc2)cc1,37.3%,15.5%,10.1%,34.6%,10.2%,18.7%,8.1% (active),3.67% (active),39.8%,8.08% (active),14.8%,26.9%,21.5%,16.4%,2.53% (active),12.7%,27.3%,17.3%
CSc1ccc(/C(=N/N=C(N)N)c2ccccc2)cc1,19.7%,17.9%,29.5%,48.3%,67.2%,66.2%,21.8%,2.28% (active),31.8%,40.3%,70.9%,53.8%,-18% (active),25.7%,11.7%,13%,9.99% (active),17.2%
CN1C(=O)N(C)C2Nn3c(s/c(=C\c4ccccn4)c3=O)=NC21 (stereo not given),109%,105%,101%,104%,104%,114%,98.3%,106%,113%,103%,102%,103%,99.2%,105%,89.3%,100%,109%,106%
O=C(Nc1cc(Cl)cc(Cl)c1)Nc1nc2ccc([N+](=O)[O-])cc2s1,-0.61% (active),-23.8% (active),8.77% (active),24%,10%,-2.86% (active),21.1%,13.8%,-6.91% (active),2.26% (active),-13.4% (active),-24% (active),-6.04% (active),8.7% (active),2.98% (active),0.0425% (active),3.91% (active),–
O=c1c2c(O)cccc2oc2c3c(cc(O)c12)O[C@H]1OC=C[C@@H]31,42.6%,93.7%,87.8%,110%,94.5%,78.9%,77.4%,106%,94.9%,87.9%,57.4%,95.2%,83.3%,78.1%,8.3% (active),86.6%,63.8%,82.4%
N/C(=N\c1nc2c(Cl)cccc2s1)C(Cl)(Cl)Cl,94.2%,53.3%,87.6%,95.5%,76%,91.3%,89.1%,57.9%,80.2%,89%,42.4%,111%,89.1%,82.5%,49.3%,69.7%,72.9%,41.5%

# — PubChem BioAssay (NCI)
